Consider five molecules from PubChem BioAssay.

Several values for one entry are separate records, joined by “and”; a condition that tells them apart may be missing. Identical values can stand only once. The source holds several records for some structures; these can differ, active in one and inactive in another. Activity calls are given as the source filed them.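 Rule for the calls, unless noted: active = compounds whose cell count with miR-34 switched on is under 0.7 times the count with it off; inactive = the rest.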

A word on the viability: it is a read-out of living cells in per cent, often relative to untreated cells.

A short description of experiment [1]: compounds altering viability of human ES cells (AID 493140; call rule not given here;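 note: cells exposed to compounds for four days before counting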). The note with it: human embryonic stem cell survival screen; stronger effect = higher value.
Experiment [2] can be described thus: P. berghei load reduction in hepatocytes – cell-based, HepG2, luciferase luminescence, HepG2 viability, primary screen (AID 624349; in the data active = parasite load remaining mostly below about 12%, no sharp cut-off; inactive = mostly above about 10%;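 note: 100% = mean of DMSO negative control wells on the same plate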). The note with it: P. berghei liver stage in HepG2, luciferase luminescence, concentration not given here; parasite load remaining: stronger effect = lower value; viability: measured here: HepG2 viability without parasites.
The nature of experiment [3]: Wnt pathway potentiators raising nuclear beta-catenin – imaging, WNT3A-conditioned medium, mouse C2C12, NPC library, primary screen (AID 1117326; in the data active = nuclear beta-catenin stimulation mostly above about 4.2%, no sharp cut-off; inactive = mostly below about 10%). The note with it: stronger effect = higher value.
The nature of experiment [4]: stimulators of insulin release from INS-1E, primary screen, cell-based, 5 mM glucose, NPC library (AID 1117329;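 active = compound raises insulin release from rat beta cells at 5 mM glucose, no numeric limit stated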). The note with it: rat INS-1E insulin secretion, at 10 µM, stronger effect = higher value.
A short description of experiment [5]: growth inhibition of GSK3B-pretreated HCT116 cells – cell-based, CellTiter-Glo, 0.2 to 20 µM (AID 1117336;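 active = compounds lowering colon cancer cell viability after pretreatment blocking the GSK3B kinase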). Conditions: HCT116 viability after GSK3B inhibitor, at 20 µM, stronger effect = higher value. (In general: Cellular ATP, detected with luciferase, serves as a proxy for viable cell number.)
A short description of experiment [6]: inhibition of endothelial tube formation, primary screen, imaging, VEGF stimulated, CD31 staining, tube area, NPC library (AID 1117340;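 active = compound that reduces growth-factor-driven endothelial tube area in a mixed cell culture, no cutoff stated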). The note with it: VEGF-stimulated ADSC/ECFC co-culture, at 10 µM, stronger effect = higher value.
Experiment [7] in a line: GLP1 release stimulators, primary, NCI-H716, NPC library (AID 1117341;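 active = compound raises GLP1 secretion from the human gut endocrine cells, with no numeric limit stated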). The note with it: NCI-H716 cells, at 10 µM, stronger effect = higher value.
Experiment [8] is described as follows: HCT116 colon cancer cell growth inhibition, primary screen, CellTiter-Glo luminescence, NPC library (AID 1117342;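 active = compounds that lower survival of HCT116 colon cancer cells in the luminescence readout, no numeric limit stated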). The note with it: at 20 µM (top of the series).
Experiment [9] in a line: reduced SW480 viability measured with CellTiter-Glo, NPC library, primary (AID 1117343;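 active = compounds that lower viability of the colon cancer cells in the luminescence readout, with no numeric limit stated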). The note with it: CellTiter-Glo luminescence; at 20 µM (top of the series) unless noted.
Experiment [10] in a line: NPC library primary testing for decreased DLD-1 cell viability via CellTiter-Glo (AID 1117346;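 active = compounds that lower survival of DLD-1 colon cancer cells in the luminescence readout, no cutoff given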). The note with it: DLD-1 viability, CellTiter-Glo luminescence; at 20 µM (top of the series).
The nature of experiment [11]: EMT-state selective cytotoxicity in co-culture – imaging, PC-3E GFP, TEM4-18 mCherry, primary screen (AID 1345086;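 active = compounds killing one labelled cell type while sparing the other, by normalised counts and ratio limits, not self-fluorescent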;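 for all read-outs here: cells exposed to compound for 72 h before imaging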;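 for red/green cell ratio (normalised): normalised mesenchymal count divided by normalised epithelial count so high means epithelial killing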). Conditions: PC-3E GFP / TEM4-18 mCherry co-culture, imaging cell counts, at 1 µM; for red/green cell ratio (normalised): actives lie on both sides, counts scaled to control wells, 1 = unselective.
Experiment [12] can be described thus: viability loss with induced miR-34 in A549 – imaging, A549 dox-inducible miR-34, nuclei and caspase counts, primary screen (AID 1347080). Conditions: A549 miR-34 inducible, Hoechst nuclei count, 48 h.
Experiment [13] is described as follows: MELAS cybrid and Rieske KO viability enhancers – cell-based, MELAS cybrids, Rieske KO mouse fibroblasts, CellTiter-Glo, primary screen (AID 1508586;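 active = mean z-score across replicates of 1.96 or higher in either the MELAS or the Rieske mutant cell line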;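 note: z relative to plate mean and SD of compound and empty wells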). The note with it: low glucose.
Experiment [14] deals with NAD(+) hydrolase SARM1 (Homo sapiens) (UniProt Q6SZW1). Nature of the experiment: blocking NAD cleavage by SARM1 SAM-TIR – cell lysate, NAD-Glo luminescence (AID 1508614;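 active = compound whose remaining NAD level is above about 45 nM, limit read from the data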;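 note: higher remaining NAD means stronger inhibition of SARM1 NADase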). The note with it: SAM-TIR HEK293T lysate NADase, at 1 µM, stronger effect = higher value.
Chain of NAD(+) hydrolase SARM1 (Homo sapiens) (Q6SZW1 whole entry, looked up): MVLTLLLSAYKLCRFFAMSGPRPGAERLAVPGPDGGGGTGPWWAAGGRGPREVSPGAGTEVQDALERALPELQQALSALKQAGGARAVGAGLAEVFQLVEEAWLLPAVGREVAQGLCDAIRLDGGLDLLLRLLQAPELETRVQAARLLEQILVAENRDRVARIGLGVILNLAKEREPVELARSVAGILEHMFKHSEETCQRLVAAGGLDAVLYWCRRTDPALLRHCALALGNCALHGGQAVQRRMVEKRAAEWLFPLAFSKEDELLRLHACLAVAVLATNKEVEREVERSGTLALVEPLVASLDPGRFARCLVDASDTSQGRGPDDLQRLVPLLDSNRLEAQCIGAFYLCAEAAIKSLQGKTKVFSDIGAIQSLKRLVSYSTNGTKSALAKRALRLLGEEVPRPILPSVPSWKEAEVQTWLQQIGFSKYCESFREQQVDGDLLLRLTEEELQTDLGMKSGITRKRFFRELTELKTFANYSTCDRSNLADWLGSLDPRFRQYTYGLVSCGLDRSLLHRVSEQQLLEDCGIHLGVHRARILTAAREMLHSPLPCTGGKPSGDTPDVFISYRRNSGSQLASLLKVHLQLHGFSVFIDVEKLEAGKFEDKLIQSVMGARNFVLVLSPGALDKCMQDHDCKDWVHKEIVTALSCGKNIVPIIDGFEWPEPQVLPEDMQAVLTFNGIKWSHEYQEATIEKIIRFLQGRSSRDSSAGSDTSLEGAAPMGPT
The mark [15] stands for this setting: measured here: epithelial PC-3E GFP cell survival.
Where [16] appears, read: measured here: mesenchymal TEM4-18 mCherry cell survival.
Where [17] appears, read: stronger effect = lower value, cell number ratio, induced over uninduced.
Setting [18] is: measured here: relative caspase fold change +Dox/-Dox.
[19] abbreviates: measured here: total cells with miR-34 induction, stronger effect = lower value.
Setting [20] is: measured here: total cells without miR-34 induction.
Setting [21] is: MELAS cybrid survival, CellTiter-Glo 48 h, stronger effect = higher value.
Where [22] appears, read: Rieske KO mouse fibroblast survival, CellTiter-Glo 72 h.

Take `C[C@@H](O)[C@H]1C(=O)N2C(C(=O)O)=C(SCCN=CN)C[C@H]12`: the survival in experiment [1] was 8.25 (inactive). Further, the parasite load remaining in [2] was 97.9% (inactive) and 82.7% (inactive) and 21.5% (inactive). Also, in [2], the viability was 121% and 75.9% and 75.5%. In addition, the nuclear beta-catenin stimulation is 0.4% (inactive) in experiment [3] (at 10 µM) and 4% in experiment [3] (stimulation, at 2 µM). The insulin secretion stimulation in [4] is -0.5% (inactive). Moreover, the viability decrease in experiment [5] is 6.7% (inactive). Besides, the tube area decrease in [6] is 8.2% (inactive). Further, the GLP1 secretion stimulation in experiment [7] was -1.8% (inactive). Moreover, the inhibition of viability in experiment [8] was 1.15% (inactive). Moreover, the figures for the viability decrease (inhibition) in experiment [9] and in experiment [10] were -18.3% (inactive) and 2% (inactive), respectively. In addition, in experiment [11], the red/green cell ratio (normalised) was 0.95 (inactive). In addition, the normalised cell number in experiment [11] (setting [15]) came out at 1.17; in experiment [11] (setting [16]), 1.11. The fold change in [12] (setting [17]) is 1.02 (inactive) and 0.837 (inactive) and 0.836 (inactive); in experiment [12] (setting [18]), 2.4 and 1.6 and 1.5. The cell count is 10800 and 9100 and 8570 in [12] (setting [19]); 10500 and 10900 and 10300 in experiment [12] (setting [20]). Moreover, the z-score in experiment [13] (setting [21]) was 0.502 (inactive) and 0.0491 (inactive); in experiment [13] (setting [22]), -0.015 and -0.95. Moreover, in [14], the remaining NAD is 10 nM (inactive).
In the case of `CCCCOC(=O)c1ccc(O)cc1`, in experiment [1], the survival is 2.33 (inactive). Further, the parasite load remaining in experiment [2] was 105% (inactive) and 43.2% (inactive). In addition, the viability in experiment [2] was 94.2% and 99.8%. For the same molecule, the nuclear beta-catenin stimulation in experiment [3] (at 10 µM) is 1.7% (inactive); in [3] (stimulation, at 2 µM), 1.9%. Also, the insulin secretion stimulation in experiment [4] is 4.6% (inactive). The viability decrease in experiment [5] is -64.4% (inactive). In experiment [6], the tube area decrease was 17% (inactive). Also, in experiment [7], the GLP1 secretion stimulation was -6.3% (inactive). The inhibition of viability in [8] was 15% (inactive). In addition, the viability decrease (inhibition) was 67.9% (active) in experiment [9] and 9.6% (inactive) in experiment [10]. The red/green cell ratio (normalised) in experiment [11] was 1.09 (inactive). In addition, the figures for the normalised cell number in [11] (setting [15]) and in experiment [11] (setting [16]) were 1.43 and 1.56, respectively. In addition, the fold change in experiment [12] (setting [17]) was 0.899 (inactive) and 0.857 (inactive); in experiment [12] (setting [18]), 1.34 and 7.37. Moreover, the cell count in experiment [12] (setting [19]) is 8710 and 10100; in [12] (setting [20]), 9690 and 11800. For the same molecule, the values for the z-score in [13] (setting [21]) and in experiment [13] (setting [22]) were 0.705 (inactive) and -0.347, respectively. Also, the remaining NAD in experiment [14] is 10 nM (inactive).
As for `OC1(c2ccc(Cl)c(C(F)(F)F)c2)CCN(CCCC(c2ccc(F)cc2)c2ccc(F)cc2)CC1`, the nuclear beta-catenin stimulation is -2.1% (inactive) in experiment [3] (at 10 µM) and 27.1% in [3] (stimulation, at 2 µM). The insulin secretion stimulation in experiment [4] was 0.05% (inactive). Further, the viability decrease in [5] was 117% (active). Also, the tube area decrease in experiment [6] is 112% (active). Besides, the GLP1 secretion stimulation in experiment [7] was 51.4% (active). Besides, the inhibition of viability in [8] is 124% (active). In addition, the results for the viability decrease (inhibition) in [9] and in [10] were 158% (active) and 101% (active), respectively. Moreover, in [11], the red/green cell ratio (normalised) was 0.98 (inactive). Also, the normalised cell number in experiment [11] (setting [15]) came out at 0.98; in experiment [11] (setting [16]), 0.96. Besides, the fold change in experiment [12] (setting [17]) is 0.677 (active) and 0.99 (inactive); in experiment [12] (setting [18]), 1.19 and 0.678. The cell count is 3030 and 2930 in [12] (setting [19]); 4480 and 2970 in [12] (setting [20]). Besides, the figures for the z-score in experiment [13] (setting [21]) and in experiment [13] (setting [22]) were -0.344 (inactive) and -0.197, respectively. Besides, the remaining NAD in experiment [14] was 10 nM (inactive).
With `O=c1[nH]c(=O)c2ccccc2o1`, the nuclear beta-catenin stimulation in experiment [3] (at 10 µM) was 0.9% (inactive); in experiment [3] (stimulation, at 2 µM), 0.3%. Besides, in [4], the insulin secretion stimulation is -1.9% (inactive). In experiment [5], the viability decrease is -6.75% (inactive). For the same molecule, in experiment [6], the tube area decrease is 10.2% (inactive). Also, in experiment [7], the GLP1 secretion stimulation is 0.9% (inactive). Also, the inhibition of viability in experiment [8] was -33.3% (inactive). In addition, the viability decrease (inhibition) in experiment [9] is 102% (active); in experiment [10], -5.5% (inactive). Besides, the red/green cell ratio (normalised) in [11] is 0.79 (inactive). The normalised cell number in experiment [11] (setting [15]) worked out at 1.11; in [11] (setting [16]) it was 0.88. Also, the results for the fold change in experiment [12] (setting [17]) and in experiment [12] (setting [18]) were 0.86 (inactive) and 0.838, respectively. Also, the cell count in [12] (setting [19]) was 8540; in experiment [12] (setting [20]), 9930. For the same molecule, in experiment [14], the remaining NAD was 10 nM (inactive).
For `NS(=O)(=O)c1ccc(C(=O)O)cc1`, the nuclear beta-catenin stimulation in [3] (at 10 µM) was 1.5% (inactive); in experiment [3] (stimulation, at 2 µM), 1.6%. Moreover, the insulin secretion stimulation in experiment [4] is -0.4% (inactive). Further, the viability decrease in experiment [5] was 15.4% (inactive). For the same molecule, the tube area decrease in experiment [6] was -32.8% (inactive). In addition, in [7], the GLP1 secretion stimulation was 2.9% (inactive). Also, the inhibition of viability in experiment [8] is -10.4% (inactive). In addition, the viability decrease (inhibition) in [9] is 21.5% (inactive); in experiment [10] it was 3.9% (inactive). For the same molecule, the red/green cell ratio (normalised) in experiment [11] was 0.82 (inactive). Besides, the normalised cell number in experiment [11] (setting [15]) was 1.25; in experiment [11] (setting [16]), 1.03. Besides, the fold change in [12] (setting [17]) was 0.907 (inactive); in experiment [12] (setting [18]), 1.07. Further, the cell count in experiment [12] (setting [19]) is 8630; in experiment [12] (setting [20]) it was 9520. In experiment [14], the remaining NAD was 10 nM (inactive).
